mHTT CaM bind: mutant huntingtin-calmodulin interaction inhibitors – biochemical, AlphaScreen, primary screen; P42858; AlphaScreen His-mHTT/GST-CaM binding, luminescence; inhibition, % at 15 µM; 3.6% of 190,000 active; AID 1671202, 2021;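 further: 0% = both proteins with DMSO and 100% = one protein alone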
Pf apPOL inh: Pf-apPOL inhibitors, biochemical, fluorescence; Plasmodium falciparum apicoplast DNA polymerase (apPOL); Recombinant Pf-apPOL, molecular beacon fluorescence, 1.5 h; inhibition, % at 10 µM; AID 1794808, 2022; 0.25% of 210,000 active
The depositor's hits bear a star; i = inactive; / = not tested or not shown. This excerpt belongs to a sample that is enriched for hits. No stated cut-off is given here; in the data, active means inhibition above about 50%; inactive means the rest.

SMILES	mHTT CaM bind	Pf apPOL inh
Cc1ccccc1N1C(=O)NC(=O)/C(=C\c2cn(CC(=O)N3CCOCC3)c3ccccc23)C1=O	25.0	-10.8
Cn1c(/C=C/c2ccc([N+](=O)[O-])o2)nc2ccccc2c1=O	2.6	-3.6
Cc1cc2c(c(=O)[nH]1)C(=O)O/C2=C\c1cccs1	12.0	-2.9
Cc1ccc(NC(=O)CSc2nnc3c(n2)[nH]c2ccccc23)cc1Cl	53.0*	3.4
COc1ccc(C(=O)N2CCc3cn(C)c4cccc(c34)C2)c(C)c1	30.0	-2.1
COc1cc2c(cc1[N+](=O)[O-])OCO2	-5.3	/
O=C(Cc1cccc(F)c1)N1CCC2(CC1)Nc1ccccc1-n1cccc12	59.1*	1.4
CCN1CCCC1CNC(=O)C1c2cc(OC)c(OC)cc2C(=O)N2CCc3ccccc3C12 (centres undefined)	-4.0	-3.1
O=C(Nc1cccc(NC(=O)c2cc3ccccc3o2)c1)c1ccccc1	13.9	69.6*
CCOC(=O)/C=C1\CN(Cc2ccc(OC)cc2)S(=O)(=O)c2ccc(C(F)(F)F)cc21	53.0*	77.7*
COc1ccc(-c2ncc(NC(=O)C(C)C)cn2)cc1	-3.0	-0.2
CCN(CC)c1ccc(C(Nc2ccccn2)c2ccc3cccnc3c2O)cc1 (centres undefined)	100.0*	-1.0
Cc1cccc(CNC(=O)c2nc(-c3oc4ccccc4c3C)no2)c1	-20.6	0.7
COc1cc(SC)ccc1C(=O)n1nnc2ccccc21	91.0*	-7.8
CC1(C)COc2cc(NC(=O)c3ccc(F)c(F)c3)ccc2NC1=O	-2.1	-4.6
COc1ccc(N=c2scc(-c3ccc4c(c3)OCCO4)n2CCO)cc1	53.0*	-1.8
CCCC(=O)NC(c1ccccc1Cl)c1ccc2cccnc2c1O (centres undefined)	100.0*	-0.2
CC1C(=O)N(Cc2cn(Cc3ccco3)nn2)CCS(=O)(=O)N1Cc1ccc(-c2ccncc2)cc1 (centres undefined)	29.5	8.9
COc1ccccc1C1=NN(C(=O)CN2CCCC2)C(c2ccc(C)cc2)C1 (centres undefined)	43.2	-5.3
Cn1c(SCC(=O)NCc2ccco2)nc2c(-c3ccccc3)c[nH]c2c1=O	2.1	0.6
C[C@H]1C(c2cccc(Cl)c2)=NN(c2ccccc2)[C@@H]1CO	-84.0	-3.1
COc1cc(CNc2cc(OC)c(OC)c(OC)c2)c([N+](=O)[O-])cc1OC	40.9	2.0
CCn1ccc2c(cc(C(=O)NCc3ccc(C(F)(F)F)cc3)n2C)c1=O	-3.5	-6.9
Cc1ccccc1CNC(=O)C1(C)CCCN(S(=O)(=O)c2ccc(F)cc2)C1 (centres undefined)	-6.0	-1.2
Cc1cccn2c(=O)c3cc(C(=O)NC(C)c4ccccc4)c(=N)n(C4CCCCC4)c3nc12 (centres undefined)	54.0*	-0.1
SMILES	mHTT CaM bind	Pf apPOL inh
COc1ccc(OC)c(S(=O)(=O)NCCC2CCN(C(=O)c3ccccc3)CC2)c1	63.5*	0.7
CC1=CC(=O)C=C(C)C1=NS(=O)(=O)c1ccccc1	5.0	4.6
COc1ccc(NC(=O)CN2CCC3(CC2)N=C(c2ccc(C)cc2)C(=O)N3)c(OC)c1	38.6	-1.7
Cc1ccc(C2=NN(C(=O)CN3CCCC3)C(c3ccc4c(c3)OCO4)C2)cc1 (centres undefined)	31.5	-7.2
O=C1c2ccccc2NC(c2cccs2)N1c1ccccc1 (centres undefined)	1.0	-1.9
CN(C)CC#CCNC(=O)C=Cc1ccc2c(c1)OCO2	0.9	-4.5
CCN(CC)CCCNC(=O)CC1CCN(C(=O)c2ccc(C)cc2)CC1	5.8	-2.2
NC(N)=Nc1nc(-c2ccccc2)c2ccccc2n1	73.3*	-2.0
CCc1cccc(N2C=NS(=O)(=O)c3cccnc32)c1	-3.5	-1.7
Cc1[nH]nc2nc(SCC(=O)NCc3ccco3)n(-c3ccc(Br)cc3)c(=N)c12	80.0*	-2.1
Cc1ccccc1-n1nc2c(c1NC(=O)CSCc1ccccc1)CSC2	80.9*	0.8
COc1cccc2ccc(/C=C/c3cccc([N+](=O)[O-])c3)nc12	11.6	-8.5
O=C(CSc1ccccc1)Nc1nnc(-c2cc(Cl)sc2Cl)o1	-4.7	-2.1
CSc1nnc2c(n1)OC(c1ccncc1)Nc1ccc(Br)cc1-2 (centres undefined)	54.0*	-4.7
Cc1noc(-c2cccnc2)c1C(=O)N1CCC(Cc2ccccc2)CC1	19.5	-1.3
Fc1ccc(-c2csc(Nc3ccc(Br)cc3)n2)cc1	98.0*	1.4
O=C(Nc1ccc2c(c1)OCCO2)c1cn2c(n1)CSCC2	22.4	-5.6
COc1ccc(C(=O)Nc2ccccc2C(N)=O)cc1	6.2	-1.9
O=C1CCC[C@@H]2C[C@@]3(C[C@@H]4CCN1[C@H]24)Nc1cc(Cl)ccc1NC3=NC1CCCCC1	29.7	-2.2
CCS(=O)(=O)N1CCC(n2cnc3ccc(Cl)cc3c2=O)CC1	-5.0	-2.2
Brc1ccc(OCc2cn3cccnc3n2)c(Br)c1	20.0	-3.7
O=[N+]([O-])c1cc2c(cc1C1NN=C(c3ccccc3)S1)OCO2 (centres undefined)	52.3*	-9.2
Cc1nnsc1C(=O)Nc1nc(-c2ccc3c(c2)OCO3)cs1	-6.0	-3.2
CC(C)(CCOC(=O)c1ccc([N+](=O)[O-])o1)Nc1ccc(C(F)(F)F)cc1[N+](=O)[O-]	/	-2.2
COc1ccc(N2C=C(C#N)S(=O)(=O)c3ccc(Cl)cc32)c(C)c1	-5.5	-4.5
SMILES	mHTT CaM bind	Pf apPOL inh
Cc1cc(Oc2ccc([N+](=O)[O-])cc2)nc(-n2nc(C)cc2C)n1	4.2	1.9
O=C(O[C@@H]1C[C@H]2C[C@@H]1[C@H]1CCCCN1C2=O)N1CCC(c2ccccc2)CC1	15.4	-3.6
CCC(=O)NC(c1ccccc1OC)c1cc([N+](=O)[O-])c2cccnc2c1O (centres undefined)	100.0*	-3.9
Cc1cc(I)ccc1S(=O)(=O)n1cnc2ccccc21	-7.0	-7.7
N#Cc1ccc(C(O)c2ccc(F)cc2)c(CO)c1 (centres undefined)	-8.7	/
Cc1ccc(CN2CCc3nc(Nc4ccc5c(c4)OCO5)ncc3C2)cc1	11.0	-3.7
CCOc1cccc(C(=O)Nc2cccc([N+](=O)[O-])c2)c1	3.5	0.4
CCOc1ccc(N=C2C(=O)Nc3ccc(C)c(Br)c32)cc1	57.0*	-2.0
O=C(CN1C(=O)/C(=C/c2ccc(C(F)(F)F)cc2)Sc2ccccc21)NCCN1CCCC1	84.0*	2.6
COc1ccccc1C1=NN(C(=O)CN2CCCCC2C)C(c2ccc(C)cc2)C1 (centres undefined)	72.1*	-4.2
Nc1ccc(O)c(-c2nc3ccccc3s2)c1	49.9	3.4
Cc1nc2ccc(Cl)cc2c2c(N)c3ccccc3n12	56.2*	-11.8
